“And” between values parts separate entries of the source, which are not always exact repeats. Identical values can stand only once. The source made the active and inactive calls.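 Rule for the calls, unless noted: active = normalized viability below 100% at a tested concentration; inactive = the rest.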
Columns and labels:
[1] = Wnt pathway potentiators raising nuclear beta-catenin – imaging, WNT3A-conditioned medium, mouse C2C12, NPC library, primary screen (AID 1117326; in the data active = nuclear beta-catenin stimulation mostly above about 4.2%, no sharp cut-off; inactive = mostly below about 10%); settings: stronger effect = higher value
[2] = growth inhibition of GSK3B-pretreated HCT116 cells – cell-based, CellTiter-Glo, 0.2 to 20 µM (AID 1117336;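 active = compounds lowering colon cancer cell viability after pretreatment blocking the GSK3B kinase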); settings: HCT116 viability after GSK3B inhibitor, at 20 µM, stronger effect = higher value
[3] = HCT116 colon cancer cell growth inhibition, primary screen, CellTiter-Glo luminescence, NPC library (AID 1117342;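 active = compounds that lower survival of HCT116 colon cancer cells in the luminescence readout, no numeric limit stated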); settings: at 20 µM (top of the series)
[4] = reduced SW480 viability measured with CellTiter-Glo, NPC library, primary (AID 1117343;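 active = compounds that lower viability of the colon cancer cells in the luminescence readout, with no numeric limit stated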); settings: CellTiter-Glo luminescence; at 20 µM (top of the series) unless noted
[5] = NPC library primary testing for decreased DLD-1 cell viability via CellTiter-Glo (AID 1117346;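 active = compounds that lower survival of DLD-1 colon cancer cells in the luminescence readout, no cutoff given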); settings: DLD-1 viability, CellTiter-Glo luminescence; at 20 µM (top of the series)
[6] = compounds altering viability of human ES cells (AID 493140; call rule not given here;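 note: cells exposed to compounds for four days before counting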); settings: human embryonic stem cell survival screen; stronger effect = higher value
[7] = stimulators of insulin release from INS-1E, primary screen, cell-based, 5 mM glucose, NPC library (AID 1117329;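 active = compound raises insulin release from rat beta cells at 5 mM glucose, no numeric limit stated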); settings: rat INS-1E insulin secretion, at 10 µM, stronger effect = higher value
[8] = inhibition of endothelial tube formation, primary screen, imaging, VEGF stimulated, CD31 staining, tube area, NPC library (AID 1117340;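 active = compound that reduces growth-factor-driven endothelial tube area in a mixed cell culture, no cutoff stated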); settings: VEGF-stimulated ADSC/ECFC co-culture, at 10 µM, stronger effect = higher value
[9] = GLP1 release stimulators, primary, NCI-H716, NPC library (AID 1117341;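 active = compound raises GLP1 secretion from the human gut endocrine cells, with no numeric limit stated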); settings: NCI-H716 cells, at 10 µM, stronger effect = higher value
[10] = molecular target: 6-phosphogluconate dehydrogenase, decarboxylating (Homo sapiens) (UniProt P52209); experiment: inhibition of human phosphogluconate dehydrogenase – biochemical, recombinant enzyme, NADPH absorbance, primary screen (AID 1159550;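 active = at least 20% inhibition of 6-phosphogluconate dehydrogenase activity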); settings: recombinant 6PGD, NADPH absorbance 341 nm; at 10 µM; stronger effect = higher value
Chain of 6-phosphogluconate dehydrogenase, decarboxylating (Homo sapiens) (P52209 whole entry, looked up): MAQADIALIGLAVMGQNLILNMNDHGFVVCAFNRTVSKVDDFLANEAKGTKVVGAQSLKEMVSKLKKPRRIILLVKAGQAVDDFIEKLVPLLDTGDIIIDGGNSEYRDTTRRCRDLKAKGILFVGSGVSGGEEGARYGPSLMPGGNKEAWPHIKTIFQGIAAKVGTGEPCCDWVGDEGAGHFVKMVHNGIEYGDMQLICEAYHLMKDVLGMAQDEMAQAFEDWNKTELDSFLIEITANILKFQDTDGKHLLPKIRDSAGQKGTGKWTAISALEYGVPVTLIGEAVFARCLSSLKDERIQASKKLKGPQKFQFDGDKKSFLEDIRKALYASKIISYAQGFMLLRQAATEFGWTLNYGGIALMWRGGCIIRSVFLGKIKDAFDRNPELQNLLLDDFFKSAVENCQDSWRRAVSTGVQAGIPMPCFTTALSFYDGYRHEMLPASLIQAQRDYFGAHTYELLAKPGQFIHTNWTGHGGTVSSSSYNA

[11] = modulation of C. elegans fzo-1 (AID 1259413; call rule not given here;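 note: fzo-1 mutant C. elegans worms in liquid wells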); settings: C. elegans fzo-1 modulator screen, mean read-out; stronger effect = higher value
[12] = EMT-state selective cytotoxicity in co-culture – imaging, PC-3E GFP, TEM4-18 mCherry, primary screen (AID 1345086;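 active = compounds killing one labelled cell type while sparing the other, by normalised counts and ratio limits, not self-fluorescent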;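 for all read-outs here: cells exposed to compound for 72 h before imaging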;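 for red/green cell ratio (normalised): normalised mesenchymal count divided by normalised epithelial count so high means epithelial killing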); settings: PC-3E GFP / TEM4-18 mCherry co-culture, imaging cell counts, at 1 µM; for red/green cell ratio (normalised): actives lie on both sides, counts scaled to control wells, 1 = unselective
[13] = MELAS cybrid and Rieske KO viability enhancers – cell-based, MELAS cybrids, Rieske KO mouse fibroblasts, CellTiter-Glo, primary screen (AID 1508586;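 active = mean z-score across replicates of 1.96 or higher in either the MELAS or the Rieske mutant cell line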;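 note: z relative to plate mean and SD of compound and empty wells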); settings: low glucose
[14] = molecular target: NAD(+) hydrolase SARM1 (Homo sapiens) (UniProt Q6SZW1); experiment: blocking NAD cleavage by SARM1 SAM-TIR – cell lysate, NAD-Glo luminescence (AID 1508614;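 active = compound whose remaining NAD level is above about 45 nM, limit read from the data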;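 note: higher remaining NAD means stronger inhibition of SARM1 NADase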); settings: SAM-TIR HEK293T lysate NADase, at 1 µM, stronger effect = higher value
Chain of NAD(+) hydrolase SARM1 (Homo sapiens) (Q6SZW1 whole entry, looked up, the tested form may be a part): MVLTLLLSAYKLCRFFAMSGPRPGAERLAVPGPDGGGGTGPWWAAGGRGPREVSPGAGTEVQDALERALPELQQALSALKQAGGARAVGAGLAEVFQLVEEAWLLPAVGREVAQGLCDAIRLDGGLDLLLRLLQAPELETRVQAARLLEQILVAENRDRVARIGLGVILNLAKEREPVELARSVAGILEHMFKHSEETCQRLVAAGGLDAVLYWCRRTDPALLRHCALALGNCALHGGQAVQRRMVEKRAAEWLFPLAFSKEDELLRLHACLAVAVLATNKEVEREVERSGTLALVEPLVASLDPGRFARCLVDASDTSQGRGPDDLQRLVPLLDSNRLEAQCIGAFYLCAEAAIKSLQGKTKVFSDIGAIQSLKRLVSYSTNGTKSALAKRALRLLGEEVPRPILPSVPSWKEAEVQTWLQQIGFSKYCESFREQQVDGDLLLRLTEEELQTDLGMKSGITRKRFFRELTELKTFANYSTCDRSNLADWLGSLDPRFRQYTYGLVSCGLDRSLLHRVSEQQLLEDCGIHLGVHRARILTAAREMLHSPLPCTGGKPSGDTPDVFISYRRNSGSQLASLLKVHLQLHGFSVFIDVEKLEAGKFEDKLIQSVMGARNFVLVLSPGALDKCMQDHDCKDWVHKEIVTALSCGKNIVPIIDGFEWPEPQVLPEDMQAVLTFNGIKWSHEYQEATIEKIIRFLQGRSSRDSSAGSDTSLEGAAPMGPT

[15] = molecular target: Mitogen-activated protein kinase 7 (Homo sapiens) (UniProt Q13164); experiment: Gal4-ERK5 driven luciferase induction – cell-based, HTS, primary screen (AID 1508626;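 active = luciferase signal above three times the same-plate solvent-only control wells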;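 note: luciferase driven by Gal4-ERK5 fusion binding five Gal4 sites before minimal TATA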); settings: HeLa Gal4-ERK5 transactivation, 18 h, at 5 µM, stronger effect = higher value
Chain of Mitogen-activated protein kinase 7 (Homo sapiens) (Q13164 whole entry, looked up, the tested form may be a part): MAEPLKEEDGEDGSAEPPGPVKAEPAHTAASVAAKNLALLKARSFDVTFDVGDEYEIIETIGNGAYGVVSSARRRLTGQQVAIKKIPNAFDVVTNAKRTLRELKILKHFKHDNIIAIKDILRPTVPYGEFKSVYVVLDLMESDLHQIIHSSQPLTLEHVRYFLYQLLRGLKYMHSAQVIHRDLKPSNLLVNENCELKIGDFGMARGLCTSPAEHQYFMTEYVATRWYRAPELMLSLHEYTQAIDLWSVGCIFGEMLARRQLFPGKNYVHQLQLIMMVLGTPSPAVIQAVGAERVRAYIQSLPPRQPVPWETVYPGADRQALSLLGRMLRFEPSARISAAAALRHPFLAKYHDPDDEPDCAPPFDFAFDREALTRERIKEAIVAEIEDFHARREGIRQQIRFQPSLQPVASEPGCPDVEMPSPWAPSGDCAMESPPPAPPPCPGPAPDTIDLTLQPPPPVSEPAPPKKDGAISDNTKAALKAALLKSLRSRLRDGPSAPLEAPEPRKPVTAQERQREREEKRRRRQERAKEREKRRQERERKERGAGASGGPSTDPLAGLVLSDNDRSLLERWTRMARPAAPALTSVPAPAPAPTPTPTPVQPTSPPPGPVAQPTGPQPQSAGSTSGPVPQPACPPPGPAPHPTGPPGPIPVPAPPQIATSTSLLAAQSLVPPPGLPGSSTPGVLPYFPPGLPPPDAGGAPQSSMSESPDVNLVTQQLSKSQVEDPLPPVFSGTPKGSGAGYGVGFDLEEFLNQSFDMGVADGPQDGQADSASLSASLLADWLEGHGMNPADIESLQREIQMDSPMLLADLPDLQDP

[16] = drug combination growth inhibition, ovarian cancer – cell-based, oncology-focused library, rucaparib conditional, profiling panel (AID 1508598); settings: patient-derived ovarian cancer cells, CellTiter-Glo viability, 144 h, stronger effect = lower value
[17] = galactose survival enhancers in mitochondrial complex I cybrids – cell-based, galactose medium, ATP luminescence, primary screen (AID 1645843;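 active = z-score of at least 1.8 in each of two replicates, scored against plate mean and spread of sample wells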;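 note: positive z means more ATP and so rescue of galactose-driven cybrid death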); settings: complex I mutant cybrid cells, 72 h, stronger effect = higher value
[18] = growth inhibition, single agents and combos, ICB984, cell-based, cisplatin or BGB combos, synergistic combos for chromothripsis tumors (AID 1671451; call rule not given here;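 note: cells exposed for 96 hours before readout; 0% = vehicle DMSO and 100% = killing by high DMSO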); settings: ICB984 medulloblastoma cells, drug combinations, stronger effect = higher value
[19] = measured here: epithelial PC-3E GFP cell survival
[20] = measured here: mesenchymal TEM4-18 mCherry cell survival

Cc1cc(-n2nc3ccc(Cl)cc3n2)c(O)c(C(C)(C)C)c1
10.1%: nuclear beta-catenin stimulation ([1]; stimulation, at 2 µM)
inactive: nuclear beta-catenin stimulation ([1]; at 10 µM) 3.3% | viability decrease [2] 29.7% | inhibition of viability [3] 22.8% | viability decrease (inhibition) [4] 1.3% | viability decrease (inhibition) [5] 8%

CN1CCN(C2=Nc3cc(Cl)ccc3Nc3ccccc32)CC1
inactive: survival [6] 15.2 | insulin secretion stimulation [7] 3.6% | viability decrease [2] 17.2% | tube area decrease [8] -0.2% | GLP1 secretion stimulation [9] 7.2% | viability decrease (inhibition) [5] 14.1% | inhibition [10] -3.75% | mean signal [11] 262 | red/green cell ratio (normalised) [12] 1.04 | z-score ([13]; MELAS cybrid survival, CellTiter-Glo 48 h, stronger effect = higher value) -1.17 and -0.401 and 0.405 | remaining NAD [14] 10 nM | luciferase signal [15] 24 AU
1.09: normalised cell number [12, 19]
0.276 and 0.587: z-score ([13]; Rieske KO mouse fibroblast survival, CellTiter-Glo 72 h)
1.14: normalised cell number [12, 20]
active: inhibition of viability [3] 63% | viability decrease (inhibition) [4] 66.6%

CCCC(CCC)C(=O)O
1.15: normalised cell number [12, 20]
-20.4% and -26.6%: inhibition ([18]; BGB IC40 combo, at 0.005 µM)
-35.6% and -3.79%: inhibition ([18]; cisplatin combo, at 0.5 µM)
-29.5% and -2.64%: inhibition ([18]; measured here: 5 uM single agent, at 5 µM)
-18.9% and -4.04%: inhibition ([18]; cisplatin combo, at 0.05 µM)
-9.77% and 11.3%: inhibition ([18]; BGB IC20 combo, at 0.005 µM)
-15.7% and -0.427%: inhibition ([18]; BGB IC40 combo, at 0.05 µM)
0.95: normalised cell number [12, 19]
-25.9% and 4.77%: inhibition ([18]; cisplatin combo, at 5 µM)
8.9%: nuclear beta-catenin stimulation ([1]; stimulation, at 2 µM)
inactive: nuclear beta-catenin stimulation ([1]; at 10 µM) -1.5% | viability decrease [2] 4.6% | inhibition of viability [3] 20.8% | viability decrease (inhibition) [4] -4.3% | viability decrease (inhibition) [5] 13.5% | inhibition [10] 13.2% | mean signal [11] 274 | red/green cell ratio (normalised) [12] 1.21 | viability ([16]; at 0.000305 µM, OCI-C5x cells, with rucaparib 10 µM, 100% = cells with rucaparib alone) 125% | viability ([16]; at 0.000305 µM, OCI-C5x cells, without rucaparib) 105% | viability ([16]; at 0.000305 µM, OCI-P5x cells, with rucaparib 20 µM, 100% = cells with rucaparib alone) 129% | viability ([16]; at 0.000305 µM, OCI-P5x cells, without rucaparib) 126% | viability ([16]; at 0.00122 µM, OCI-C5x cells, with rucaparib 10 µM, 100% = cells with rucaparib alone) 125% | viability ([16]; at 0.00122 µM, OCI-C5x cells, without rucaparib) 128% | viability ([16]; at 0.00122 µM, OCI-P5x cells, with rucaparib 20 µM, 100% = cells with rucaparib alone) 124% | viability ([16]; at 0.00122 µM, OCI-P5x cells, without rucaparib) 121% | viability ([16]; at 0.00488 µM, OCI-C5x cells, with rucaparib 10 µM, 100% = cells with rucaparib alone) 113% | viability ([16]; at 0.00488 µM, OCI-C5x cells, without rucaparib) 115% | viability ([16]; at 0.00488 µM, OCI-P5x cells, with rucaparib 20 µM, 100% = cells with rucaparib alone) 122% | viability ([16]; at 0.00488 µM, OCI-P5x cells, without rucaparib) 127% | viability ([16]; at 0.0195 µM, OCI-C5x cells, with rucaparib 10 µM, 100% = cells with rucaparib alone) 119% | viability ([16]; at 0.0195 µM, OCI-C5x cells, without rucaparib) 117% | viability ([16]; at 0.0195 µM, OCI-P5x cells, with rucaparib 20 µM, 100% = cells with rucaparib alone) 123% | viability ([16]; at 0.0195 µM, OCI-P5x cells, without rucaparib) 123% | viability ([16]; at 0.0781 µM, OCI-C5x cells, with rucaparib 10 µM, 100% = cells with rucaparib alone) 111% | viability ([16]; at 0.0781 µM, OCI-C5x cells, without rucaparib) 118% | viability ([16]; at 0.0781 µM, OCI-P5x cells, with rucaparib 20 µM, 100% = cells with rucaparib alone) 121% | viability ([16]; at 0.0781 µM, OCI-P5x cells, without rucaparib) 124% | viability ([16]; at 0.313 µM, OCI-C5x cells, with rucaparib 10 µM, 100% = cells with rucaparib alone) 116% | viability ([16]; at 0.313 µM, OCI-C5x cells, without rucaparib) 115% | viability ([16]; at 0.313 µM, OCI-P5x cells, with rucaparib 20 µM, 100% = cells with rucaparib alone) 118% | viability ([16]; at 0.313 µM, OCI-P5x cells, without rucaparib) 122% | viability ([16]; at 1.25 µM, OCI-C5x cells, with rucaparib 10 µM, 100% = cells with rucaparib alone) 119% | viability ([16]; at 1.25 µM, OCI-C5x cells, without rucaparib) 112% | viability ([16]; at 1.25 µM, OCI-P5x cells, with rucaparib 20 µM, 100% = cells with rucaparib alone) 112% | viability ([16]; at 1.25 µM, OCI-P5x cells, without rucaparib) 128% | viability ([16]; at 5 µM, OCI-C5x cells, with rucaparib 10 µM, 100% = cells with rucaparib alone) 115% | viability ([16]; at 5 µM, OCI-C5x cells, without rucaparib) 116% | viability ([16]; at 5 µM, OCI-P5x cells, with rucaparib 20 µM, 100% = cells with rucaparib alone) 122% | viability ([16]; at 5 µM, OCI-P5x cells, without rucaparib) 112% | remaining NAD [14] 10 nM | luciferase signal [15] 132 AU | z-score [17] 0.57 and 0.76 and 0.71 | inhibition ([18]; at 0.5 µM) -27.6% and -12.8%

Source: PubChem BioAssay
